From PubChem BioAssay (EPA / NIEHS)
Several values for one entry are separate records, joined by “and”; a condition that tells them apart may be missing. Equal values may be shown once. Where a structure was tested more than once in an assay, its records may differ in their call. Activity calls are given as the source filed them. The calls were made as follows: active = hit-call score of the fitted dose curve at least 0.9, where 1 is the maximum; inactive = score below 0.9.

Target: Paired box protein Pax-6 (Homo sapiens) (UniProt P26367)
Sequence (P26367 whole entry, looked up): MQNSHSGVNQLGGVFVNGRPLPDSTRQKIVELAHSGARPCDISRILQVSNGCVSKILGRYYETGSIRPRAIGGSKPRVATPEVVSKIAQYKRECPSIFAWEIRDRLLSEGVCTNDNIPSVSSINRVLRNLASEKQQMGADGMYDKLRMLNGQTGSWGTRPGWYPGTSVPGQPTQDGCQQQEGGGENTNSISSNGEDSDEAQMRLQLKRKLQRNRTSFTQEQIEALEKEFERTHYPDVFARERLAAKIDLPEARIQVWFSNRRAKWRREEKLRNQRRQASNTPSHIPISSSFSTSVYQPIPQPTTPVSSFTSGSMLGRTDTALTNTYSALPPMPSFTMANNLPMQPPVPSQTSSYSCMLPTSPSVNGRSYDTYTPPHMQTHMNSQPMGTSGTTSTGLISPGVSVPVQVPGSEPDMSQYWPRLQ
Experiment: ATG_Pax6_CIS: Attagene CIS-FACTORIAL HepG2 Assay for human Paired Box 6 (PAX6) (AID 2282956)
Conditions: HepG2 CIS-FACTORIAL PAX6 reporter transcription, RNA readout; actives raise or lower the signal
Protocol: ATG_CIS is a cell-based, multiplexed-readout assay that uses HepG2, a human liver cell line, with measurements taken at 24 hours after chemical dosing in a 24-well plate.ATG_Pax6_CIS is one of 52 assay component(s) measured or calculated from the ATG_CIS assay. It is designed to make measurements of mRNA induction, a form of inducible reporter, as detected with fluorescence intensity signals by Reverse transcription polymerase chain reaction (RT-PCR) and Capillary electrophoresis technology.Data from the assay component ATG_Pax6_CIS was analyzed into 1 assay endpoint. This assay endpoint, ATG_Pax6_CIS, was analyzed with bidirectional fitting relative to DMSO as the negative control and baseline of activity. Using a type of inducible reporter, measures of mRNA for gain or loss-of-signal activity can be used to understand the reporter gene at the transcription factor-level as they relate to the gene PAX6. Furthermore, this assay endpoint can be referred to as a primary readout, because this assay has produced multiple assay endpoints where this one serves a reporter gene function. To generalize the intended target to other relatable targets, this assay endpoint is annotated to the dna binding intended target family, where the subfamily is paired box protein.
Human liver HepG2 cells are transiently transfected with multiple reporter transcription units (MRTUs) in 6-well plates using FuGene 6 reagent (Roche; 3 ml FuGene/1 mg DNA). The MRTU constructs are regulated by a cis-regulating element (promoter). […] A major difference between the CIS and TRANS system is that in CIS activities of endogenous TFs are measured, whereas the TRANS assay evaluates changes in activities of exogenous, chimeric NR-Gal4 proteins. […] At the end of 24 hour incubation, total RNA was isolated using TriZol reagent (Invitrogen). The isolated RNA is then reverse-transcribed using oligo(dT) primer and Mo-MLV reverse transcriptase (Invitrogen) with DNAse I (Ambion) treatment for 30 min. The one-tenth of the produced cDNA was amplified by PCR using Taq DNA polymerase (Invitrogen) and two reporter sequence-specific primers. The PCR products were fluorescently labeled by primer extension with 6-arboxyfluorescein (6-FAM) 5'-labeled reporter sequence-specific primer (2 min at 95 C, 20 s at 68 C and 10 min at 72 C) and these products were digested with 5U of HpaI (New England Biolabs) for 2h at 37 C. The fragments were purified using Qiaquick PCR columns (Qiagen), analyzed on an ABI 3130xL genetic analyzer (Applied Biosystems) with peak positions identified by using a set of X-rhodamine (ROX)-labeled MapMarker1000 molecular weight standards (BioVentures). The raw capillary electrophoresis data was processed using Attagraph software (Attagene).

| Structure (SMILES) | outcome | AC50 |
| --- | --- | --- |
| NC(=O)NN=Cc1ccc([N+](=O)[O-])o1 | inactive |  |
| CCCOc1ccc(S(=O)(=O)N2CCN(CC)CC2)cc1-c1nc2c(CC)n(Cc3ccccn3)nc2c(=O)[nH]1 |  | 40.2 µM (active) |
| OC(O)(C(F)C(O)(O)C(F)(F)F)C(F)(F)F | inactive |  |
| Cc1nc(-c2ccccn2)ncc1C(=O)Nn1cc(C)c2cc(F)ccc21 | inactive |  |
| OC[C@H]1O[C@@](CO)(O[C@H]2O[C@H](CO)[C@@H](O)[C@H](O)[C@H]2O)[C@@H](O)[C@@H]1O | inactive |  |
| FC(F)(F)COC(OCC(F)(F)F)OCC(F)(F)F | inactive |  |
| OCCC(F)(F)C(F)(F)C(F)(F)C(F)(F)F | inactive |  |
| O=C(NO)C1(NS(=O)(=O)c2ccc(Oc3ccc(F)cc3)cc2)CCOCC1 | inactive |  |
| O=C(O)[C@H](O)[C@@H](O)C(=O)O | inactive |  |
| FC(F)=C(F)C(F)(F)C(F)(F)C(F)(F)C(F)(F)C(F)(F)C(F)(F)F | inactive |  |
| Cc1nccn1-c1ccc(Sc2cccc(C3(C(N)=O)CCOCC3)c2)cc1 | inactive |  |
| OC(Cn1cncn1)(Cn1cncn1)c1ccc(F)cc1F | inactive |  |
| O=C(N[C@H](CO)[C@H](O)c1ccc([N+](=O)[O-])cc1)C(Cl)Cl | inactive |  |
| c1ccc2c(c1)-c1cccc3c1c-2cc1ccccc13 | inactive |  |
| CCCCC(CC)C(=O)OCCOCCOCCOC(=O)C(CC)CCCC (stereo not given) | inactive |  |
| CC(C)CC(C)O (stereo not given) | inactive |  |
| CC(C)c1nnc2ccc(-c3ocnc3-c3cc(F)ccc3F)cn12 | inactive |  |
| S=P(N1CC1)(N1CC1)N1CC1 | inactive |  |
| CC1(C)C(=O)N(Cl)C(=O)N1Cl | inactive |  |
| Cc1cccc(O)c1C | inactive |  |

| Structure (SMILES) | outcome | AC50 |
| --- | --- | --- |
| NC(=O)N(O)[C@@H]1COc2cc(OCc3ccccc3)ccc21 | inactive |  |
| CCCCN1C(=O)[C@@H]([C@H](O)C2CCCCC2)NC(=O)C12CCN(Cc1ccc(Oc3ccc(C(=O)O)cc3)cc1)CC2 | inactive |  |
| Cc1ncc([C@@H](CCCCCCc2ccc3c(n2)NCCC3)CC(=O)O)cn1 | inactive |  |
| O=c1[nH]cnc2c1ncn2[C@H]1CC[C@@H](CO)O1 | inactive |  |
| COCc1nnc(-c2ccc[n+]([O-])c2)n1-c1c(Cl)c(Cl)cc2[nH]c(=O)c(=O)[nH]c12 | inactive |  |
| OC(CCl)CCl | inactive |  |
| CCOc1ccc2[nH]cc(C(=O)NCc3ccccc3)c(=O)c2n1 | inactive |  |
| NCC(F)(F)C(F)(F)C(F)(F)C(F)(F)F | inactive |  |
| O=C(O)c1ccc2c(c1)nc(C(=O)NC1CCN(C3CC3)CC1)n2Cc1cc(-c2ccc(Cl)s2)on1 | inactive |  |
| OCc1c[nH]c2ccccc12 | inactive | 6.46 µM (active) and 23.1 µM (active) and 38.2 µM (active) |
| Cn1c(=O)c2[nH]cnc2n(C)c1=O | inactive |  |
| OCc1ccccc1 | inactive |  |
| c1ccc(C(O[C@@H]2CCCN(CCc3ccc4c(c3)OCO4)C2)c2ccccc2)cc1 |  | 44.3 µM (active) |
| C=CCc1cc(S(=O)(=O)c2ccc(O)c(CC=C)c2)ccc1O |  | 33.4 µM (active) |
| CC(=O)c1ccccc1 | inactive |  |
| NC(=O)N1c2ccccc2C=Cc2ccccc21 | inactive |  |
| C=CN1CCCC1=O | inactive |  |
| CCN(CC)C(=S)SSC(=S)N(CC)CC |  | 137 µM (active) |
| COc1cc2c(c(OC)c1OC)-c1ccc(OC)c(=O)cc1[C@@H](NC(C)=O)CC2 | inactive |  |
